Experimental data from PubChem BioAssay (NCATS).
Inconclusive results are not listed. A call without a number means that no potency is given here. Unmarked numbers belong to inactive results. The source made the active and inactive calls. The call rests on the fitted dose curve; in most records, active means well fitted curve in the direction sought with a large enough effect; inconclusive means small, poorly fitted or top-dose-only effect, or another doubt; inactive means no such curve, though single readings can be large; an effect the other way counts as inactive or inconclusive.

How the values were obtained:
[1] = qHTS of pediatric cancer cell lines to identify multiple opportunities for drug repurposing: Primary screen for Saos-2 cells (AID 1347097); further: nearly all actives have a fitted effect of over 40% in size
Outline: (§1)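 Cells plated at 500-1,000/well in growth medium, compounds added after 5 h. MIPE tested at 11 points (from 0.78 nM), NPC at 8 points (from 0.59 nM). CellTiter-Glo luminescence after 48 h; concentration-response curves from primary screen.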

[2] = qHTS of pediatric cancer cell lines to identify multiple opportunities for drug repurposing: Primary screen for SK-N-SH cells (AID 1347098); further: nearly all actives have a fitted effect of over 65% in size;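 on activity change, negative = cytotoxic: DMSO served as neutral control and bortezomib at 2.3 µM as positive control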
Outline: (§2)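 Cells (500-1,000/well) rested 5 h, then received compounds for 48 h; metabolically active cells were measured by CellTiter-Glo luminescence. Final concentrations spanned up to 46 µM (MIPE, 11-point) or 0.59 nM-46 µM (NPC, 8-point) in primary screens, 11-point in follow-ups.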

[3] = qHTS of pediatric cancer cell lines to identify multiple opportunities for drug repurposing: Primary screen for NB1643 cells (AID 1347099); further: nearly all actives have a fitted effect of over 50% in size
Outline: as §1

[4] = qHTS of pediatric cancer cell lines to identify multiple opportunities for drug repurposing: Primary screen for LAN-5 cells (AID 1347100)
Outline: (§3)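 Cells (500-1,000/well) in growth media were settled 5 h at 37 degrees C, then given compounds for 48 h. Viability was read as CellTiter-Glo luminescence. Primary runs used MIPE at 11 points (0.78 nM-46 µM) and NPC at 8 points (0.59 nM-46 µM); follow-ups used 11 points.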

[5] = qHTS of pediatric cancer cell lines to identify multiple opportunities for drug repurposing: Primary screen for BT-12 cells (AID 1347101); further: nearly all actives have a fitted effect of over 25% in size
Outline: as §2

[6] = qHTS of pediatric cancer cell lines to identify multiple opportunities for drug repurposing: Primary screen for Rh18 cells (AID 1347102); further: nearly all actives have a fitted effect of over 65% in size
Outline: as §3

[7] = qHTS of pediatric cancer cell lines to identify multiple opportunities for drug repurposing: Primary screen for OHS-50 cells (AID 1347103); further: nearly all actives have a fitted effect of over 40% in size
Outline: as §2

[8] = qHTS of pediatric cancer cell lines to identify multiple opportunities for drug repurposing: Primary screen for RD cells (AID 1347104); further: nearly all actives have a fitted effect of over 55% in size
Outline: as §1

[9] = qHTS of pediatric cancer cell lines to identify multiple opportunities for drug repurposing: Primary screen for control Hh wild type fibroblast cells (AID 1347106); further: nearly all actives have a fitted effect of over 55% in size;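 on activity change, negative = cytotoxic: series mostly up to about 46 µM; a drop in luminescence marks cytotoxicity and a rise apparent proliferation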
Outline: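 Viability after 48 h compound treatment at 37C, 500-1,000 cells/well, read as ATP luminescence with CellTiter-Glo. Primary screens used 11-point (MIPE, 0.78 nM-46 µM) or 8-point (NPC, 0.59 nM-46 µM) final concentrations; follow-up screens used 11-point dilutions.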

[10] = qHTS of pediatric cancer cell lines to identify multiple opportunities for drug repurposing: Primary screen for MG 63 (6-TG R) cells (AID 1347105); further: nearly all actives have a fitted effect of over 50% in size
Outline: as §1
Potency means the concentration at half of the fitted maximal effect.

## C#C[C@]1(O)CC[C@H]2[C@@H]3CCC4=CC(=O)CC[C@@H]4[C@H]3CC[C@@]21C
[1]
  Potency: inactive
[2]
  Potency: inactive
[3]
  Potency: inactive
[4]
  Potency: inactive
[5]
  Potency: inactive
[6]
  Potency: inactive
[7]
  Potency: inactive
[8]
  Potency: inactive
[9]
  Potency: inactive

## CN1C(CCl)Nc2cc(Cl)c(S(N)(=O)=O)cc2S1(=O)=O (configuration not stated)
[1]
  Potency: inactive
[2]
  Potency: inactive
[3]
  Potency: inactive
[4]
  Potency: inactive
[5]
  Potency: inactive
[6]
  Potency: inactive
[7]
  Potency: inactive
[10]
  Potency: inactive
[9]
  Potency: inactive

## Cc1ncc(CSSCc2cnc(C)c(O)c2CO)c(CO)c1O
[1]
  Potency: inactive
[2]
  Potency: inactive
[3]
  Potency: inactive
[4]
  Potency: inactive
[5]
  Potency: inactive
[6]
  Potency: inactive
[7]
  Potency: inactive
[10]
  Potency: inactive
[9]
  Potency: inactive

## COc1cccc(OC)c1C(=O)N[C@@H]1C(=O)N2[C@@H]1SC(C)(C)[C@@H]2C(=O)O
[1]
  Potency: inactive
[2]
  Potency: inactive
[3]
  Potency: inactive
[4]
  Potency: inactive
[5]
  Potency: inactive
[6]
  Potency: inactive
[7]
  Potency: inactive
[10]
  Potency: inactive
[9]
  Potency: inactive

## Nc1ccc(C(=O)O)cc1
[1]
  Potency: inactive
[2]
  Potency: inactive
[3]
  Potency: inactive
[4]
  Potency: inactive
[5]
  Potency: inactive
[6]
  Potency: inactive
[7]
  Potency: inactive
[8]
  Potency: inactive
[9]
  Potency: inactive

## CCOC(=O)COc1ccc2c(C)c(CCN(CC)CC)c(=O)oc2c1Cl
[1]
  Potency: inactive
[2]
  Potency: inactive
[3]
  Potency: inactive
[4]
  Potency: inactive
[5]
  Potency: inactive
[6]
  Potency: inactive
[7]
  Potency: inactive
[8]
  Potency: inactive
[10]
  Potency: inactive
[9]
  Potency: inactive

## CCN(CC)CCNC(=O)COc1ccc(Cl)cc1
[1]
  Potency: inactive
[2]
  Potency: inactive
[3]
  Potency: inactive
[4]
  Potency: inactive
[5]
  Potency: inactive
[6]
  Potency: inactive
[7]
  Potency: inactive
[8]
  Potency: inactive
[10]
  Potency: inactive
[9]
  Potency: inactive

## CCOC(=O)OC(C)OC1=C(C(=O)Nc2ccccn2)N(C)S(=O)(=O)c2ccccc21 (configuration not stated)
[1]
  Potency: inactive
[2]
  Potency: inactive
[3]
  Potency: inactive
[4]
  Potency: inactive
[5]
  Potency: inactive
[6]
  Potency: inactive
[7]
  Potency: inactive
[8]
  Potency: inactive
[10]
  Potency: inactive
[9]
  Potency: inactive

## CCCCCCC[N+](CC)(CC)CCCCc1ccc(Cl)cc1
[1]
  Potency: 6.68 µM (active)
[2]
  Potency: 19.4 µM (active)
[3]
  Potency: 13.3 µM (active)
[4]
  Potency: 2.99 µM (active)
[5]
  Potency: 7.77 µM (active)
[6]
  Potency: 11.9 µM (active)
[7]
  Potency: 3.89 µM (active)
[9]
  Potency: inactive

## CC1(C)O[C@@H]2[C@@H](CO[C@@]3(COS(N)(=O)=O)OC(C)(C)O[C@@H]23)O1
[1]
  Potency: inactive
[2]
  Potency: inactive
[3]
  Potency: inactive
[4]
  Potency: inactive
[5]
  Potency: inactive
[6]
  Potency: inactive
[7]
  Potency: inactive
[8]
  Potency: inactive
[10]
  Potency: inactive
[9]
  Potency: inactive

## Cc1ccc(Nc2c(F)cccc2Cl)c(CC(=O)O)c1
[1]
  Potency: inactive
[2]
  Potency: inactive
[3]
  Potency: inactive
[4]
  Potency: inactive
[5]
  Potency: inactive
[6]
  Potency: inactive
[7]
  Potency: inactive
[8]
  Potency: inactive
[10]
  Potency: inactive
[9]
  Potency: inactive

## Nc1ccc(/C=C/c2ccc(N)cc2S(=O)(=O)O)c(S(=O)(=O)O)c1
[1]
  activity change, negative = cytotoxic: 2.49% [at 0.597 µM]
[2]
  activity change, negative = cytotoxic: 12.2% [at 0.741 µM]
[3]
  activity change, negative = cytotoxic: 24.7% [at 0.597 µM]
[4]
  activity change, negative = cytotoxic: 21.1% [at 0.597 µM]
[5]
  activity change, negative = cytotoxic: 16.8% [at 0.745 µM]
[6]
  activity change, negative = cytotoxic: 24% [at 0.597 µM]
[7]
  activity change, negative = cytotoxic: 19.6% [at 0.73 µM]
[8]
  activity change, negative = cytotoxic: 13.1% [at 0.597 µM]
[10]
  activity change, negative = cytotoxic: 9.42% [at 0.597 µM]
[9]
  activity change, negative = cytotoxic: -3.6% [at 0.597 µM]

## CC(=O)OCC(=O)[C@@]12N=C(C)O[C@@H]1C[C@H]1[C@@H]3CCC4=CC(=O)C=C[C@]4(C)[C@H]3[C@@H](O)C[C@@]12C
[1]
  Potency: inactive
[2]
  Potency: inactive
[3]
  Potency: inactive
[4]
  Potency: inactive
[5]
  Potency: inactive
[6]
  Potency: inactive
[7]
  Potency: inactive
[10]
  Potency: inactive
[9]
  Potency: inactive

## COc1ccc(OC)c(C(O)CNC(=O)CN)c1 (configuration not stated)
[1]
  Potency: inactive
[2]
  Potency: inactive
[3]
  Potency: inactive
[4]
  Potency: inactive
[5]
  Potency: inactive
[6]
  Potency: inactive
[7]
  Potency: inactive
[10]
  Potency: inactive
[9]
  Potency: inactive

## CC(C)(C)NC(=O)[C@@H]1CN(Cc2cccnc2)CCN1C[C@@H](O)C[C@@H](Cc1ccccc1)C(=O)N[C@H]1c2ccccc2C[C@H]1O
[1]
  Potency: inactive
[2]
  Potency: inactive
[3]
  Potency: inactive
[4]
  Potency: inactive
[5]
  Potency: inactive
[6]
  Potency: inactive
[7]
  Potency: inactive
[8]
  Potency: inactive
[9]
  Potency: inactive

## NCCc1ccn[nH]1
[1]
  Potency: inactive
[2]
  Potency: inactive
[3]
  Potency: inactive
[4]
  Potency: inactive
[5]
  Potency: inactive
[6]
  Potency: inactive
[7]
  Potency: inactive
[10]
  Potency: inactive
[9]
  Potency: inactive

## CN(C)CCCOc1nn(Cc2ccccc2)c2ccccc12
[1]
  Potency: inactive
[2]
  Potency: 15.4 µM (active)
[3]
  Potency: inactive
[6]
  Potency: inactive
[10]
  Potency: inactive
[9]
  Potency: inactive

## CCCCC(CC)CN=C(N)NC(N)=NCCCCCCN=C(N)NC(N)=NCC(CC)CCCC (configuration not stated)
[1]
  Potency: 9.44 µM (active)
[2]
  Potency: 4.33 µM (active)
[4]
  Potency: 5.31 µM (active)
[5]
  Potency: 2.46 µM (active)
[6]
  Potency: 8.41 µM (active)
[7]
  Potency: 4.37 µM (active)
[8]
  Potency: 5.96 µM (active)
[10]
  Potency: 6.68 µM (active)

## CCCCCCCCCCCCCCCC[N+](C)(C)CCN(Cc1ccc(OC)cc1)c1ncccn1
[1]
  Potency: 15 µM (active)
[2]
  Potency: 27.3 µM (active)
[4]
  Potency: 23.7 µM (active)
[5]
  Potency: 7.77 µM (active)
[6]
  Potency: 13.3 µM (active)
[7]
  Potency: 6.92 µM (active)

## COCc1c(C(C)C)nc(C(C)C)c(/C=C/[C@@H](O)C[C@@H](O)CC(=O)O)c1-c1ccc(F)cc1
[1]
  Potency: 0.106 µM (active)
[2]
  Potency: 0.433 µM (active)
[3]
  Potency: 1.5 µM (active)
[4]
  Potency: 3.76 µM (active)
[6]
  Potency: 0.473 µM (active)
[10]
  Potency: 0.0841 µM (active)
[9]
  Potency: inactive

## O=C1OCCN1/N=C/c1ccc([N+](=O)[O-])o1
[1]
  Potency: inactive
[3]
  Potency: inactive
[4]
  Potency: inactive
[5]
  Potency: inactive
[6]
  Potency: inactive
[7]
  Potency: inactive
[8]
  Potency: inactive
[10]
  Potency: inactive
[9]
  Potency: inactive

## O=C1OC(c2ccc(O)cc2)(c2ccc(O)cc2)c2ccccc21
[1]
  Potency: inactive
[2]
  Potency: inactive
[4]
  Potency: inactive
[5]
  Potency: inactive
[6]
  Potency: inactive
[7]
  Potency: inactive
[8]
  Potency: inactive
[9]
  Potency: inactive

## COc1cccc2c1C(=O)c1c(O)c3c(c(O)c1C2=O)C[C@@](O)(C(=O)CO)C[C@@H]3O[C@H]1C[C@H](N)[C@H](O)[C@H](C)O1
[1]
  Potency: 13.3 µM (active)
[2]
  Potency: 0.217 µM (active)
[3]
  Potency: 0.473 µM (active)
[5]
  Potency: 1.38 µM (active)
[6]
  Potency: 1.88 µM (active)
[7]
  Potency: 1.1 µM (active)
[8]
  Potency: 2.37 µM (active)
[10]
  Potency: 5.31 µM (active)
[9]
  Potency: 1.68 µM (active)
